Laboratory results: PubChem BioAssay AID1159580 (chemical genetic matrix, 2015)
The whole screen tested about 5,500 compounds, of which about 2,000 (36%) were called active. Another 18% or so got no clear call; they are omitted. Cut-off read from the data, not from the text of the source: active = normalized growth mostly below about 0.91 (no sharp cut-off); inconclusive = no clear call, values can overlap the other calls; inactive = mostly above about 0.92. This is one part of the list.

Experiment: chemical genetic growth profiling, strain panel (AID 1159580);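 note: tested at 20 µM; growth read once vehicle control cultures reached saturation at 30 °C; 1 = growth at the plate median or of vehicle wells; lower values mean less growth of the strain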
Details: growth OD

Measured: normalized growth

CN(C)C(=S)SSC(=S)N(C)C
active: S. cerevisiae deletion strains, locus YJR075W, strain HOC1, hits give low values 0.0622 | S. cerevisiae deletion strains, locus YKL009W, strain mrt4, hits give low values 0.657 | S. cerevisiae deletion strains, locus YKL068W, hits give low values 0.055 | S. cerevisiae deletion strains, locus YKL085W, strain MDH1 (second series), hits give low values 0.0509 | S. cerevisiae deletion strains, locus YKL085W, strain MDH1, hits give low values 0.0509 | S. cerevisiae deletion strains, locus YKL160W, strain elf1, hits give low values 0.0619 | S. cerevisiae deletion strains, locus YKL190W, strain CNB1, hits give low values 0.0467 | S. cerevisiae deletion strains, locus YKR001C, strain vps1, hits give low values 0.061 | S. cerevisiae deletion strains, locus YKR026C, strain gcn3, hits give low values 0.0601 | S. cerevisiae deletion strains, locus YKR091W, strain srl3, hits give low values 0.058 | S. cerevisiae deletion strains, locus YLL001W, strain dnm1, hits give low values 0.0595 | S. cerevisiae deletion strains, locus YLL026W, hits give low values 0.0612 | S. cerevisiae deletion strains, locus YLL041C, strain sdh2, hits give low values 0.0559 | S. cerevisiae deletion strains, locus YLR027C, strain aat2, hits give low values 0.0546 | S. cerevisiae deletion strains, locus YLR039C, strain RIC1, hits give low values 0.0839 | S. cerevisiae deletion strains, locus YLR058C, strain SHM2, hits give low values 0.048 | S. cerevisiae deletion strains, locus YLR102C, strain apc9, hits give low values 0.0608 | S. cerevisiae deletion strains, locus YLR113W, strain HOG1, hits give low values 0.126 | S. cerevisiae deletion strains, locus YLR221C, strain rsa3, hits give low values 0.0608 | S. cerevisiae deletion strains, locus YLR258W, strain gsy2, hits give low values 0.0595 | S. cerevisiae deletion strains, locus YLR262C, strain YPT6 (second series), hits give low values 0.0761 | S. cerevisiae deletion strains, locus YLR262C, strain YPT6, hits give low values 0.0956 | S. cerevisiae deletion strains, locus YLR268W, strain sec22, hits give low values 0.0648 | S. cerevisiae deletion strains, locus YLR320W, strain mms22, hits give low values 0.0851 | S. cerevisiae deletion strains, locus YLR330W, strain CHS5, hits give low values 0.0523 | S. cerevisiae deletion strains, locus YLR342W, strain FKS1 (second series), hits give low values 0.0636 | S. cerevisiae deletion strains, locus YLR342W, strain FKS1, hits give low values 0.0632 | S. cerevisiae deletion strains, locus YLR357W, strain rsc2, hits give low values 0.117 | S. cerevisiae deletion strains, locus YLR370C, strain arc18, hits give low values 0.0609 | S. cerevisiae deletion strains, locus YLR371W, strain rom2, hits give low values 0.0607 | S. cerevisiae deletion strains, locus YLR384C, strain iki3, hits give low values 0.0593 | S. cerevisiae deletion strains, locus YLR418C, strain cdc73, hits give low values 0.0915 | S. cerevisiae deletion strains, locus YML016C, strain PPZ1, hits give low values 0.0487 | S. cerevisiae deletion strains, locus YML032C, strain rad52, hits give low values 0.0671 | S. cerevisiae deletion strains, locus YML120C, strain ndi1, hits give low values 0.0572 | S. cerevisiae deletion strains, locus YML124C, strain tub3, hits give low values 0.0583 | S. cerevisiae deletion strains, locus YMR058W, strain fet3, hits give low values 0.0575 | S. cerevisiae deletion strains, locus YMR078C, strain ctf18, hits give low values 0.0701 | S. cerevisiae deletion strains, locus YMR125W, strain sto1, hits give low values 0.0716 | S. cerevisiae deletion strains, locus YMR129W, hits give low values 0.0557 | S. cerevisiae deletion strains, locus YMR205C, strain PFK2, hits give low values 0.0852 | S. cerevisiae deletion strains, locus YMR223W, strain ubp8, hits give low values 0.062 | S. cerevisiae deletion strains, locus YMR231W, strain pep5, hits give low values 0.0656 | S. cerevisiae deletion strains, locus YMR263W, strain SAP30, hits give low values 0.0571 | S. cerevisiae deletion strains, locus YMR307W, strain GAS1, hits give low values 0.108 | S. cerevisiae deletion strains, locus YNL067W, strain RPL9B, hits give low values 0.0475 | S. cerevisiae deletion strains, locus YNL071W, strain lat1, hits give low values 0.0591 | S. cerevisiae deletion strains, locus YNL128W, strain TEP1, hits give low values 0.0618 | S. cerevisiae deletion strains, locus YNL153C, strain GIM3, hits give low values 0.0449 | S. cerevisiae deletion strains, locus YNL183C, strain NPR1, hits give low values -0.000652 | S. cerevisiae deletion strains, locus YNL209W, strain ssb2, hits give low values 0.0584 | S. cerevisiae deletion strains, locus YNL233W, strain BNI4, hits give low values 0.0527 | S. cerevisiae deletion strains, locus YNL248C, strain rpa49, hits give low values 0.0732 | S. cerevisiae deletion strains, locus YNL250W, strain rad50, hits give low values 0.0632 | S. cerevisiae deletion strains, locus YNL271C, strain bni1, hits give low values 0.0624 | S. cerevisiae deletion strains, locus YNL298W, strain CLA4, hits give low values 0.0589 | S. cerevisiae deletion strains, locus YNL307C, strain MCK1, hits give low values 0.0687 | S. cerevisiae deletion strains, locus YNL322C, strain KRE1 (second series), hits give low values 0.0642 | S. cerevisiae deletion strains, locus YNL322C, strain KRE1, hits give low values 0.0479 | S. cerevisiae deletion strains, locus YNR049C, strain mso1, hits give low values 0.0549 | S. cerevisiae deletion strains, locus YNR052C, strain pop2, hits give low values 0.0601 | S. cerevisiae deletion strains, locus YOL006C, strain TOP1, hits give low values 0.0896 | S. cerevisiae deletion strains, locus YOL012C, strain htz1 0.179 | S. cerevisiae deletion strains, locus YOL147C, strain pex11, hits give low values 0.0594 | S. cerevisiae deletion strains, locus YOR001W, strain rrp6, hits give low values 0.0656 | S. cerevisiae deletion strains, locus YOR061W, strain CKA2, hits give low values 0.0451 | S. cerevisiae deletion strains, locus YOR069W, strain VPS5, hits give low values 0.0465 | S. cerevisiae deletion strains, locus YOR070C, strain gyp1, hits give low values 0.0589 | S. cerevisiae deletion strains, locus YOR080W, strain dia2, hits give low values 0.067 | S. cerevisiae deletion strains, locus YOR083W, strain WHI5, hits give low values 0.0647 | S. cerevisiae deletion strains, locus YOR106W, strain vam3, hits give low values 0.061 | S. cerevisiae deletion strains, locus YOR136W, strain idh2, hits give low values 0.0736 | S. cerevisiae deletion strains, locus YOR144C, strain elg1, hits give low values 0.0615 | S. cerevisiae deletion strains, locus YOR184W, strain ser1, hits give low values 0.0681 | S. cerevisiae deletion strains, locus YOR231W, strain MKK1, hits give low values 0.103 | S. cerevisiae deletion strains, locus YOR265W, strain rbl2, hits give low values 0.0567 | S. cerevisiae deletion strains, locus YOR270C, strain vph1, hits give low values 0.0916 | S. cerevisiae deletion strains, locus YOR290C, strain snf2, hits give low values 0.0706 | S. cerevisiae deletion strains, locus YOR316C, strain cot1, hits give low values 0.0552 | S. cerevisiae deletion strains, locus YPL051W, strain arl3, hits give low values 0.0635 | S. cerevisiae deletion strains, locus YPL055C, strain LGE1, hits give low values 0.0716 | S. cerevisiae deletion strains, locus YPL078C, strain atp4, hits give low values 0.0627 | S. cerevisiae deletion strains, locus YPL106C, strain sse1, hits give low values 0.1 | S. cerevisiae deletion strains, locus YPL240C, strain hsp82, hits give low values 0.0673 | S. cerevisiae deletion strains, locus YPL241C, strain CIN2, hits give low values 0.0518 | S. cerevisiae deletion strains, locus YPL256C, strain CLN2, hits give low values 0.125 | S. cerevisiae deletion strains, locus YPR119W, strain clb2, hits give low values 0.0622 | S. cerevisiae deletion strains, locus YPR141C, strain kar3, hits give low values 0.0653 | S. cerevisiae deletion strains, locus YPR163C, strain tif3, hits give low values 0.0696 | S. cerevisiae deletion strains, locus YPR167C, strain met16, hits give low values 0.0614 | S. cerevisiae deletion strains, strain wtn01, hits give low values 0.0602 | S. cerevisiae strains, strain wild type, hits give low values 0.0482
